LAP4 TOR yeast = modulators of LAP4-GFP expression in yeast, primary screen, S. cerevisiae, multiplex flow cytometry, MLPCN library | 3 h; median GFP as percent of DMSO wells | GFP response vs DMSO, % at 10 µM | 320,000 tested, 0.34% active;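 active = GFP response vs DMSO above a set limit, about the screen mean plus 3 SD, cut at about 150% in these data; inconclusive = under 70 cell events counted for the yeast strain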
CIT2-GFP yeast = modulators of CIT2-GFP expression in yeast, primary screen, S. cerevisiae, GFP fusion, multiplex flow cytometry, MLPCN library; S. cerevisiae CIT2-GFP strain, 3 h; 100 means same as DMSO wells; GFP response vs DMSO, % at 10 µM; AID 2029, 2009; 320,000 tested, 0.065% active;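 active = GFP response relative to DMSO above a set limit, near the screen mean plus 3 SD, cut at about 150% in these data; inconclusive = Fewer than 70 cells measured for a yeast strain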;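 also: ratio of well median GFP fluorescence to mean of DMSO wells on the plate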
MEP2 TOR yeast = modulators of MEP2-GFP levels in yeast, primary screen, S. cerevisiae, multiplex flow cytometry, MLPCN library | S. cerevisiae MEP2-GFP strain, 3 h; 100% = DMSO control level | GFP response vs DMSO, % at 10 µM | 330,000 tested, 0.51% active;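 active = GFP response versus DMSO above a set limit, roughly screen mean plus 3 SD, cut at about 180% in these data; inconclusive = fewer than 70 cells counted for a yeast strain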;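 also: median GFP fluorescence of the barcode-gated MEP2-GFP cells per well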
AGP1-GFP MLPCN = modulators of AGP1-GFP expression in yeast TOR pathway, primary screen, cell-based, multiplex flow cytometry, S. cerevisiae, MLPCN library. 3 h; GFP as percent of DMSO wells. GFP response vs DMSO, % at 10 µM. 320,000 tested, 0.02% active;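 active = GFP response relative to DMSO above a set limit, near screen average plus 3 SD, cut at about 150% in these data; inconclusive = fewer than 70 cells counted for the yeast strain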;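 also: median GFP channel fluorescence of the gated AGP1 strain per well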
RPL19A-GFP yeast = RPL19A-GFP expression modulators in yeast, primary screen, cell-based, S. cerevisiae, multiplex flow cytometry, MLPCN; percent response vs DMSO, % at 10 µM; AID 2025, 2009; 330,000 tested, 0.3% active; S. cerevisiae RPL19A-GFP strain, 3 h; stronger effect = lower value;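 active = percent response vs DMSO below 50%; inconclusive = fewer than 70 events counted for the yeast strain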;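 also: median channel GFP fluorescence of the barcoded RPL19A-GFP strain; lower means less RPL19A-GFP as with rapamycin TOR inhibition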
VLA-4 inh = inhibition in human VLA-4 binding assay, primary screen, VLA-4 allosteric modulator project, MLPCN library, flow cytometry, VLA-4 expressing cells. inhibition, % (about 7 µM as worked out from the volumes in the protocol). Integrin alpha-4 (Homo sapiens), P13612. ligand binding flow cytometry. 330,000 tested, 0.2% active; in the data active = inhibition above about 50%
Target sequence (P13612 whole entry, looked up): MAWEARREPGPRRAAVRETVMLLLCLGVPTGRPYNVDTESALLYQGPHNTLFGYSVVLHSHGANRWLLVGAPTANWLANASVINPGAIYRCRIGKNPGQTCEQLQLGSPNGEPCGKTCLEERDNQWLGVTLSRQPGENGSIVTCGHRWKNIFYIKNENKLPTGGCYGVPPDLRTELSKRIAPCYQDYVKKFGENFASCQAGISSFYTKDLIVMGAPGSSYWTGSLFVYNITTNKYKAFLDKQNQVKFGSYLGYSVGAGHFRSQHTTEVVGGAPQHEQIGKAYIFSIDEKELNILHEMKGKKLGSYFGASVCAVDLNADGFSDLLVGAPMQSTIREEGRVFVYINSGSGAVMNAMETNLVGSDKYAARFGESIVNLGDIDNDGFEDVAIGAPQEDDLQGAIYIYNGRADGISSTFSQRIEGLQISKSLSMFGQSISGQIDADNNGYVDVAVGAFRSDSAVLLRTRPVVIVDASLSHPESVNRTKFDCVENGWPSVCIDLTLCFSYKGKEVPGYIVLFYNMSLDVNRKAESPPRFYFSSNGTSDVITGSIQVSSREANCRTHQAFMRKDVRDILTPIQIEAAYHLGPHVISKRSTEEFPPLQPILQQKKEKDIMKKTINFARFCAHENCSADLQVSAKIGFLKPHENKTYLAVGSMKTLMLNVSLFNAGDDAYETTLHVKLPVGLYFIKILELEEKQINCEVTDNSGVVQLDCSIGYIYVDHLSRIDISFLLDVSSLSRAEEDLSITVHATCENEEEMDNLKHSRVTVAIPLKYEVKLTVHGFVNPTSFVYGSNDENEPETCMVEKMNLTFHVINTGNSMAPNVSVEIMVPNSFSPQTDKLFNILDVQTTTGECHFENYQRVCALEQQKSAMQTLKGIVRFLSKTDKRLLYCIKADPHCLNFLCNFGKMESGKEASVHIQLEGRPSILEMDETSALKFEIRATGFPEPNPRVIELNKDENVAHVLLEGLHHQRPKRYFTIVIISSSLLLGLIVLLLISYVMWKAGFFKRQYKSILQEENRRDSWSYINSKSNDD
Hits are given with their value; . = inactive; ? = inconclusive; / = no result shown; [ ] = dose if it differs, or a comment. In the library only some 1.1% were active in any assay of this set; here they are far more common.

SMILES | LAP4 TOR yeast | CIT2-GFP yeast | MEP2 TOR yeast | AGP1-GFP MLPCN | RPL19A-GFP yeast | VLA-4 inh
Cc1ccc(-c2cc(-c3ccc(C)o3)nc(N)c2C#N)cc1 | . | ? | 175[may fluoresce violet] | / | . | .
CC(=O)N1CCN(C(=S)NCc2ccccc2)CC1 | / | / | / | / | / | 54
Cc1ccc(NC(=O)c2ccc(=O)n(CC(=O)Nc3ccccc3)n2)cc1 | . | ? | . | . | 45[may fluoresce violet] | .
CCOC(=O)c1[nH]c(C)c(C(=O)OCC)c1C | . | . | . | . | . | .
c1cnc2c(SCc3ccc(-c4nnco4)cc3)cccc2c1 | . | . | 195 | . | / | .
Cc1cccc(C2=NN(c3ccc(Br)cc3)[C@@H](C(=O)N3CCOC3=O)[C@@H]2c2ccc(F)cc2)c1 | . | ? | 296.3[may fluoresce violet] | . | . | .
O=C(CSc1ccc2nnc(-c3cccnc3)n2n1)Nc1ccccc1 | . | . | . | . | . | .
CCc1ccc(NC(=O)CS(=O)CC(=O)Nc2ccc(-n3cnnn3)c(C)c2)cc1 (stereo not drawn) | . | . | . | . | . | .
CC1(S(=O)(=O)O)CC(=O)c2ccccc2C1=O (stereo not drawn) | . | . | . | . | . | .
Cc1ccc(Cn2ccc(=O)c(OCc3ccccc3)c2C)cc1 | . | ? | 234[may fluoresce violet] | . | . | .
CCc1ccc(C(=O)NNC(=O)c2c(CC)noc2C)cc1 | . | . | . | . | . | .
CC(=O)NC(=S)NNC(=O)CCc1ccccc1 | . | . | . | . | . | .
CC(=O)N1CCCc2cc(S(=O)(=O)N3CCCC(C)C3)ccc21 (stereo not drawn) | . | . | . | . | . | .
Cc1ccc(NC(=O)OCc2cc(-c3ccccc3)on2)cc1 | . | . | . | . | . | .
Cn1c(=O)c2ccccc2n(Cc2cccc(F)c2)c1=O | . | . | 179 | . | . | .
CC(NC(=O)CN(C)S(=O)(=O)c1ccc(Br)s1)c1ccccc1 (stereo not drawn) | . | ? | 257.4[may fluoresce violet] | . | . | .
Oc1c(N=Nc2ccccc2)sc2ccccc12 | . | ? | 192[may fluoresce violet] | . | . | .
CC(C)n1c(=S)[nH]c2c1c(=O)[nH]c(=O)n2C | . | . | 266.9 | . | / | .
CCSc1nnc(NC(=O)c2ccc3ccccc3n2)s1 | . | ? | 207.8[may fluoresce violet] | / | . | .
Cc1c(/C=N\NC(=O)C2COc3ccccc3O2)c2ccccc2n1C (stereo not drawn) | . | . | . | . | . | .
Cc1ccc(NCN2C(=O)C3C4C=CC(C4)C3C2=O)cc1 (stereo not drawn) | 210 | . | . | . | . | .
CSc1nnnn1-c1ccc(Cl)cc1 | . | . | . | . | . | .
Cc1cc(C)nc(/N=C(\NC(=O)C(C)(C)C)Nc2ccc(F)cc2)n1 | . | ? | 470[may fluoresce violet] | ? | 48[may fluoresce violet] | .
Cc1ccccc1N1C(=O)C2CCCN2C1=S (stereo not drawn) | . | . | . | . | . | .
Cc1ccc(NC(=O)c2cc(C(=O)Nc3ccc(C)cc3)n(C)n2)cc1 | . | ? | 227[may fluoresce violet] | ? | 39[may fluoresce violet] | .
SMILES | LAP4 TOR yeast | CIT2-GFP yeast | MEP2 TOR yeast | AGP1-GFP MLPCN | RPL19A-GFP yeast | VLA-4 inh
COc1ccc(CNC(=O)[C@@H](C)NC(=O)C2CCN(C(=O)[C@@H](N)CCSC)CC2)cc1 | . | . | . | . | . | .
CCCCn1c(N)c(N(CC)C(=O)CSCC(=O)Nc2ccc(OC)cc2)c(=O)[nH]c1=O | . | . | . | . | . | .
CCN(CC)CCN(C(=O)c1cccc(N2C(=O)CCC2=O)c1)c1nc2cc3c(cc2s1)OCO3 | . | . | . | . | . | .
COc1ccc(NC(=O)C2CCN(C(=O)c3ccco3)CC2)c(OC)c1 | . | ? | 688.7[may fluoresce violet] | ? | 42.2[may fluoresce violet] | .
COc1ccc(CNc2nc(-c3cccnc3)nn2C(=O)c2ccco2)cc1 | . | ? | 280[may fluoresce violet] | ? | / | .
C=CCNC(=O)C(=O)Nc1ccc2c(c1)N(S(=O)(=O)c1cccs1)CCC2 | . | . | . | . | . | .
C=CCNc1ncnc2c1ncn2C1OC(CO)C(O)C1O (stereo not drawn) | . | . | . | . | . | .
O=C(Cc1ccc(NC2=NC3CS(=O)(=O)CC3S2)cc1)N1CCN(c2ccc(F)cc2)CC1 (stereo not drawn) | . | . | . | . | . | .
CC1(OC(=O)c2ccco2)C(=O)C=C2C=C(c3ccc(C#N)cc3)OC=C2C1=O (stereo not drawn) | . | ? | . | . | . | .
N=C1/C(=C\c2ccc(Br)o2)C(=O)N=C2SC(CC(=O)N3CCCCC3)=NN12 | . | . | . | . | 48 | .
O=C(C[C@@H]1C/C=C\C[C@H](Cc2ccc(F)cc2)C(=O)OC[C@@H](c2ccccc2)NC1=O)NCCO | . | . | . | . | . | .
O=[N+]([O-])c1ncccc1OCc1ccc(-c2ccccc2)cc1 | . | 156 | . | . | . | .
CCN(CC)CCN(C(=O)CN1C(=O)CCC1=O)c1nc2cc3c(cc2s1)OCO3 | . | ? | 200[may fluoresce violet] | ? | . | .
O=C(CN1CCN(C(=O)C2CCCO2)CC1)Nc1ccc(Br)cc1 (stereo not drawn) | . | . | . | . | . | .
c1ccc(-c2c3ccccc3nc3[nH]c4ccccc4c23)cc1 | . | . | . | . | . | .
NS(=O)(=O)c1ccc(CCNC(=O)C2CCCN2S(=O)(=O)c2cccc3nsnc23)cc1 (stereo not drawn) | . | . | . | . | . | .
O=C1/C(=C/c2ccc(O)cc2)COc2ccccc21 | . | . | . | . | . | .
Cc1cc(C)c2sc(NC(=O)C3=COCCO3)nc2c1 | 165.5 | . | . | . | . | .
CCC(=O)N1CCc2nc(-c3ccccc3)sc2C1 | . | . | . | . | . | .
COc1cc(/C=C/C(=O)OCC(=O)c2c(N)n(C)c(=O)n(C)c2=O)ccc1OCC#N | 166.1[may fluoresce violet] | ? | ? | ? | 33.5[may fluoresce violet] | .
O=C(COC(=O)COc1ccccc1)NCCC1=CCCCC1 | . | . | . | . | . | .
Cc1cc(NC(=O)COC(=O)C2=NN(c3ccccc3)C(=O)CC2)c([N+](=O)[O-])cc1C | . | . | . | . | . | .
Cc1nc2cc(NC(=O)N3CCCCC3)ccc2n1C | . | ? | 371[may fluoresce violet] | ? | 41[may fluoresce violet] | .

From PubChem BioAssay
